58 compounds from ChEMBL document CHEMBL3988442, “University of Dundee, Small-Polar-MMV Screening Library” (2021) can be followed below.

The campaign covered roughly 69,000 compounds. About 420 (0.61%) showed an effect of 50% or more. For the sample, strong results were picked, then their nearest neighbours and some compounds at random.

In the assay the target is T1, Histidine--tRNA ligase (Leishmania infantum) (UniProt A4I591).
T1 sequence (whole entry): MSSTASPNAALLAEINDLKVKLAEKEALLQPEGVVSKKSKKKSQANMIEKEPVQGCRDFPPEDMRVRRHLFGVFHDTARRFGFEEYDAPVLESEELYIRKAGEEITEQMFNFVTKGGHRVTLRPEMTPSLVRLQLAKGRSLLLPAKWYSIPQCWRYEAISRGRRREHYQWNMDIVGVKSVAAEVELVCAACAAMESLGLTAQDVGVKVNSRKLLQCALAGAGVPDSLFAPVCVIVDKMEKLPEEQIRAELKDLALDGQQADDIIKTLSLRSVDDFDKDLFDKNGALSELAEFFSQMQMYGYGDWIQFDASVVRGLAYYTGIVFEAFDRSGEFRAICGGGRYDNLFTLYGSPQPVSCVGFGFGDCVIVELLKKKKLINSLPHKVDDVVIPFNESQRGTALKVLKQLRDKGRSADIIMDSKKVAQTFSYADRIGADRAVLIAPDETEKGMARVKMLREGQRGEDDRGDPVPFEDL
Kind of assay: Leishmania infantum Histidine tRNA synthetase (LdHisRS). Format: functional. To be noted: 30 µM. Details: scale not given: in the data most compounds retested in dose-response had high values.
As to `CCOc1ccc2nc(CN3CCOC(CN)C3)ccc2c1` (stereo not drawn), the Percent Effect came to 13.4%.
With `O=C(CCNCc1cccc(O)c1)N1CCc2sccc2C1`, the Percent Effect was found to be 85%.
For `O=C(c1ccco1)N1C[C@@H]2OCCN(CCN3CCCC3)[C@@H]2C1`, the Percent Effect worked out at 6.01%.
Turning to `CN1CCCC[C@@H]2[C@H]1[C@@H](c1ccccc1)CCN2C(=O)c1cnccn1`, the Percent Effect is 25%.
In the case of `COCc1nc(CNc2cccc(-c3nc(C)c(C)o3)c2)cs1`, the Percent Effect was determined as 0%.
In the case of `CC(C)(C)C(=O)N1CCC(COCc2ccccc2)C1` (stereo not drawn) it was 8%; in that of `Cn1cc(CNc2cnn(CCO)c2)c(-c2ccncc2)n1`, 21.9%.
The result for `c1ccc(-c2cc(CN3C[C@@H]4CC[C@H](C3)N(CC3CC3)C4)on2)cc1` reads 26.7%; that for `CN(CCOCC1CC1)C(=O)Cn1cccc(C(F)(F)F)c1=O`, 15.4%; that for `CNC(=O)[C@@H]1COC[C@H]2CN(C(=O)c3ccc(OC)cc3)C[C@H]21`, 8.77%.
In the case of `Cc1ccc(-c2nc(CN3CCc4nn(C)c(=O)cc4C3)no2)cc1` it was 52.4%; in that of `CNC(=O)[C@H]1C[C@@H]2CCN(Cc3ccc4c(c3)OCO4)C[C@@H]2O1`, 14.6%.
`O=C(c1ccccc1)N1C[C@@H]2CCCO[C@@H]2[C@H](N2CCCC2)C1`: the Percent Effect came out at 22.8%.
The result for `CNC(=O)[C@H]1C[C@@H]2CN(S(=O)(=O)c3ccccc3)C[C@@H]2N1C(C)=O` reads 14.2%; that for `CCCN1C[C@H]2CC[C@@H]1CN(Cc1ccc(Cn3cccn3)cc1)C2`, 17.5%; that for `CN(CCCOc1ccccc1Cl)C(=O)CN1CCCCCC1=O`, 21.2%.
In the case of `Cc1cc(-c2c(C)c(-c3cnn(C)c3)nc(N)c2C#N)oc1C` it was 22.4%; in that of `O=C(NC1CCC1)[C@@H]1CCO[C@@H]2CCN(CCc3ccccc3)C[C@H]21`, 15.4%.
In the case of `CC(CNC(=O)c1cnccn1)Oc1ccc(F)cc1` (stereo not drawn) it was 5.31%; in that of `C=Cc1cccc(CN2C[C@H]3CC[C@@H]2CN(Cc2c(C)noc2C)C3)c1`, 27.4%; in that of `CCCn1nc2c(cc1=O)CN(CCCN1CCCC1=O)CC2`, 52.4%.
`CCCn1cc(NC(=O)c2ccc(S(=O)(=O)CC)cc2)ccc1=O`: the Percent Effect amounted to 114%.
For the compound `COCc1nc2cc(NCc3ccc(C)o3)ccc2o1`, the Percent Effect was 102%.
Take `CC(C)=CCN1C[C@H]2CC[C@@H]1CN(C(=O)Cn1c(C)cc(C)nc1=O)C2`: the Percent Effect stood at 23.8%.
Turning to `CN(CCO)Cc1nnc(C2CCN(C[C@H]3[C@@H]4CNC[C@@H]43)CC2)n1C`, the Percent Effect was 9.38%.
The result for `c1ccc(OC2COC3(CCN(Cc4ccccn4)CC3)C2)cc1` (stereo not drawn) reads 15%; that for `O=C(c1ncccn1)N1C[C@@H]2COC[C@]2(COc2cccnc2)C1`, 17.3%; that for `COc1cccc(CN2CC3(CCNCC3)CCC2=O)c1OC`, 8.57%.
Regarding `Cc1nc(CN(C)C2CCN(Cc3nc4ccccc4n3C)C2)no1` (stereo not drawn), the Percent Effect was 10.3%.
In the case of `CC(C)CN1C[C@@H]2OCC(=O)N(c3ccccc3)[C@@H]2C1` it was 21.6%; in that of `Cn1nc2c(cc1=O)CN(Cc1nc3ccccc3c(=O)[nH]1)CC2`, 24.7%.
The result for `CN(C)C(=O)CN1C[C@@H]2CC[C@H](C1)N(Cc1ccc3nsnc3c1)C2` reads 11.3%; that for `Cn1cnc2c1CCN(Cc1csc(-c3ccccc3)n1)C2`, 15.7%; that for `Cc1ccc(N(C)[C@@H]2CC[C@@H]3CN(C(=O)CC4CCOCC4)C[C@@H]32)nn1`, 12.8%.
`c1ccc(-c2nnc(CN3C[C@@H]4CC[C@H](C3)N(CC3CCC3)C4)o2)cc1`: the Percent Effect was 21.3%.
In the case of `Cc1ccc(N2CC[C@@H]3O[C@@H](c4ccncn4)C[C@H]3C2)nn1` it was 16.2%; in that of `CCCc1nc(CN2CCOC(CNc3cccnn3)C2)cs1` (stereo not drawn), 69%.
In the case of `CC(C)Cc1ccc(S(=O)(=O)Nc2ccc(=O)n(C)c2)cc1` it was 91%.
In the case of `COCc1nc2cc(NCc3sc(C)nc3C)ccc2o1` it was 79.5%; in that of `O=C(CN1C[C@H]2C[C@H](OCc3ccccc3)C[C@H]2C1)N1CCOCC1`, 15.7%; in that of `Cn1cc(C(=O)Nc2cccc(F)c2)ccc1=O`, 26.5%.
Take `CN(C)C(=O)CO[C@H]1CN(Cc2ccc3c(c2)OCO3)[C@@H]2COC[C@H]12`: the Percent Effect amounted to 13.2%.
As to `CCn1nc(C)cc1C(=O)N1CC[C@H](OC)[C@H]2CN(CC3CC3)C[C@H]21`, the Percent Effect came to 3.95%.
`CCn1nc2c(cc1=O)CN(CCCN1CCCC1=O)CC2`: the Percent Effect amounted to 30.7%.
Turning to `COc1ccc(C2CC(=O)Nc3c2cnn3C)cc1` (stereo not drawn), the Percent Effect stood at 1.91%.
The result for `CC1Cc2cc(-c3cncn3CC(=O)NC(C)(C)C)ccc2N1C` (stereo not drawn) reads 31%; that for `O=c1c2cnc(N3CCCCC3)nc2ccn1-c1ccccc1`, 7.77%; that for `Cc1cc(C(=O)N2CC[C@@H]3CO[C@@H](CN4CCCC4)[C@@H]3C2)no1`, -2.63%.
In the case of `CCc1ccc(C(=O)O)cc1S(=O)(=O)Nc1ccc(=O)n(C)c1` it was 21.4%; in that of `Cc1nc2ccc(C(=O)N3CCn4c(C)nnc4C3)cc2nc1C`, 21%; in that of `CSCC(C)NS(=O)(=O)c1ccc(C)c(N(C)C)c1` (stereo not drawn), 19.3%.
The result for `Nc1nnc(SCC(=O)c2cc3c(cc2Cl)NC(=O)C3)s1` reads 50%.
In the case of `O=C(O)C1c2nc[nH]c2CCN1Cc1ccc(-c2ccccc2)s1` (stereo not drawn), the Percent Effect stood at 28.8%.
Consider `O=c1c2cnc(N3CCOCC3)nc2ccn1-c1ccccc1`, for which the Percent Effect came to 50%.
In the case of `O=C1CC(c2ccccc2F)c2c(n3ccsc3nc2=O)N1` (stereo not drawn) it was 11.7%.
Consider `c1csc(C2(NCc3csc(C4CC4)n3)CCCC2)n1`, for which the Percent Effect turned out to be 51.6%.
For `CS(=O)(=O)c1ccc(CN2C[C@H]3CC[C@@H]2CN(c2ncccn2)C3)cc1`, the Percent Effect is 15%.
The result for `CNC1CCN(C2CCN(c3ccc(-c4ccco4)cc3)CC2)CC1` reads 42.1%.
